The results in this text go back to PubChem BioAssay (NCATS).

Inconclusive results are not listed. Values without a mark were called inactive. Calls come from the whole dose curve; as a rule, active = well fitted cell-killing curve with a large enough effect; inconclusive = small, poorly fitted or top-dose-only effect; inactive = flat fitted curve, though single readings scatter. Where a SMILES comes first, the peptide text is derived from it. Bridges are numbered along the chain shown (N, C = ends). [ ]: non-standard residue; d: D form. hArg = N=C(N)NCCCC[C@H](N)C(=O)O; Mpa = O=C(O)CCS

The assay can be described thus: qHTS of pediatric cancer cell lines to identify multiple opportunities for drug repurposing: Primary screen for U-2 OS cells (AID 1347096).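 Note: plate controls were DMSO wells for no effect and bortezomib positive control wells for full effect; nearly all actives have a fitted effect of over 50% in size.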 The following applies: U-2 OS viability, CellTiter-Glo luminescence, 48 h; series mostly up to 46 µM; activity change, negative = cytotoxic: at the top concentration. The source says:
Drug repurposing or repositioning has been offered as a strategy for drug development in oncology programs. This approach has special potential for childhood cancers and other rare or orphan diseases, where the expected return on new drug development has been a disincentive to pharmaceuticals.
In this project we exploit the poly-pharmacology of drugs to discover new indications via phenotypic screening of a panel of 19 well-characterized cell lines derived from solid tumors seen in children and adolescents. The goal is to identify approved drugs with previously unrecognized anticancer properties that has the potential to reveal new mechanisms and biological processes involved in carcinogenesis or drug resistance. We employed a titration-based paradigm (quantitative high-throughput screening or qHTS), where all compounds were tested at multiple concentrations for their effect on cell viability. Concentration-response curves (CRCs) were derived directly from the primary screen, and both potency and efficacy values were used to identify compounds with robust bioactivity profiles. We screened the NIH Chemical Genomics Center (NCGC) Pharmaceutical Collection (NPC) and Mechanism Interrogation Plate (MIPE) small molecule collections of approved and investigational compounds against these cell lines; and measured metabolically active cells after 48 hours of compound treatment as a proxy for cell viability.
Assay Submitter: Nathalia J. Martinez, National Center for Advancing Translational Sciences, National Institutes of Health, Rockville, MD, USA; email: natalia.martinez@nih.gov
[1] Shen, M et al. Quantitative high-throughput phenotypic screening of pediatric cancer cell lines identifies multiple opportunities for drug repurposing. Oncotarget 2017 Dec 19;9(4):4758-4772. PMID 29435139.
The cells were obtained from University of North Carolina (UNC), Pediatric Preclinical Testing Program (PPT), and Coriell Institute (CI).
qHTS cell viability assay:
Cells were assayed in growth media at a density of 500-1,000 cells/well. Five microliters of cells were dispensed into 1,536-well, white, solid-bottom, TC-treated plates (Greiner Bio One) using a multidrop dispenser and incubated at 37 degrees C, 5% CO2, under a humidified atmosphere for 5 hours. Twenty-three nanoliters of compounds and controls (neutral control DMSO or positive control bortezomib at final concentration of 2.3 µM) were subsequently transferred by Kalypsys pintool. For primary screens, the MIPE collection was tested at 11-point dilutions (final concentrations range from 0.78 nM to 46 µM) and the NPC collection at 8-point dilutions (final concentrations range from 0.59 nM to 46 µM). Compounds tested in follow-up screens were assayed at 11-point dilutions. Cells were incubated for 48 hours, followed by addition of 3 µL of CellTiter-Glo (Promega). After a 15 min incubation at room temperature, samples were analyzed for luminescence intensity using a ViewLux High-throughput CCD imager equipped with clear filters.
`CN/C(=C\[N+](=O)[O-])NCCSCc1csc(CN(C)C)n1`: the “activity change, negative = cytotoxic” value was 7.3%. The figure for `CN1C(C)(C)CCCC1(C)C` is -3.2%; for `CCCCOC(=O)c1ccc(N)cc1` it is -1.67%; for `Nc1c2c(nc3c1CCC3)CCCC2` it is -6.79%.

As for `Cc1ccc(C(C)C)c(O)c1`, the “activity change, negative = cytotoxic” value is 13.8%. For `COc1cc(O)cc(O)c1` the value was -2.2%; for `O=C(OOC(=O)c1ccccc1)c1ccccc1`, 3.82%. For `Nc1ncnc2c1ncn2[C@@H]1O[C@H](COP(=O)(O)O)[C@@H](O)[C@H]1O` the value was 4.56%; for `O=c1[nH]c(=O)c2ccccc2o1`, 12.8%; for `C/C(=C(\CCO)SS/C(CCO)=C(\C)N(C=O)Cc1cnc(C)nc1N)N(C=O)Cc1cnc(C)nc1N`, 9.7%. For the molecule `CC(=O)N[C@@H](Cc1ccc(O)cc1)C(=O)O`, the “activity change, negative = cytotoxic” value is -5.06%. For `CC(C)(C)NCC(O)COc1cccc2c1CCC(=O)N2` (stereo not given) the value was 3.74%; for `CC(C)=CCC[C@@](C)(O)[C@H]1CC=C(C)CC1`, 13.7%. For `Cc1cc(-n2nc3ccc(Cl)cc3n2)c(O)c(C(C)(C)C)c1` the value was 11.2%; for `O=C(O)c1ccc[n+]([O-])c1`, 11.5%.

Take `O=C(O)Cc1cn(-c2ccccc2)nc1-c1ccc(Cl)cc1`: the “activity change, negative = cytotoxic” value was 8.38%. In the case of `O=C(O)Cn1c(C(=O)Nc2nc(-c3ccccc3Cl)cs2)cc2ccccc21`, the “activity change, negative = cytotoxic” value was -4.79%. For `CCN1CC(CCN2CCOCC2)C(c2ccccc2)(c2ccccc2)C1=O` (stereo not given) the value was 4.09%; for `CCOC(=O)[C@H](CCc1ccccc1)N[C@@H](C)C(=O)N1Cc2cc(OC)c(OC)cc2C[C@H]1C(=O)O`, -0.683%; for `COc1ccc(Cc2cnc(N)nc2N)cc1OC`, 8.23%. For `CCC(C)(CN(C)C)OC(=O)c1ccccc1` (stereo not given) the value was -4.41%.

On to `CCOc1ccccc1O[C@H](c1ccccc1)[C@H]1CNCCO1`, for which the “activity change, negative = cytotoxic” value was 4.6%.

`Cc1cc(=O)[nH]c(=S)[nH]1`: the “activity change, negative = cytotoxic” value is 13.6%. The figure for `CCCCCCCC(=O)OCC(O)CO` (stereo not given) is -5.27%. For `O=c1[nH]c2cc(C(F)(F)F)c(N3CCOCC3)cc2n(CP(=O)(O)O)c1=O` the value was -0.914%; for `COc1ccc(O)cc1`, 5.65%; for `CCCNC(C)(C)COC(=O)c1ccccc1`, -2.09%. Turning to `OCCN1C[C@H](O)[C@@H](O)[C@H](O)[C@H]1CO`, the “activity change, negative = cytotoxic” value was 17.4%. For `NC(=O)[C@@H]1CSSCCC(=O)N[C@@H](CCCCN=C(N)N)C(=O)NCC(=O)N[C@@H](CC(=O)O)C(=O)N[C@@H](Cc2c[nH]c3ccccc23)C(=O)N2CCC[C@H]2C(=O)N1` ([Mpa][hArg]GDWPC-NH2; disulfide 1-7), the “activity change, negative = cytotoxic” value is 2.47%. Turning to `Cc1ccc(S(=O)(=O)NC(=O)NC2CCCCC2)cc1`, the “activity change, negative = cytotoxic” value is 1.66%. For `C=CCSCC1Nc2cc(Cl)c(S(N)(=O)=O)cc2S(=O)(=O)N1` (stereo not given) the value was 8.54%.

With `C[C@@H]1CCC[C@H](C)N1`, the “activity change, negative = cytotoxic” value is 8.56%. For `OC[C@@H](O)[C@@H](O)[C@H](O)[C@H](O)CO` the value was -8.08%; for `CCN(CC)C(=O)c1cccc(C)c1`, 12.3%; for `CN1C(=O)CC(c2ccccc2)C1=O` (stereo not given), 8.3%. The figure for `CC(=O)Oc1cccc(C)c1` is 8.61%; for `CCN[C@H]1CN(CCCOC)S(=O)(=O)c2sc(S(N)(=O)=O)cc21` it is 7.81%; for `C/C=C1\[C@H]2C=C(C)C[C@]1(N)c1ccc(=O)[nH]c1C2` it is 1.01%. For `Cc1cc(OI)c(C(C)C)cc1-c1cc(C(C)C)c(OI)cc1C` the value was 8.59%; for `Cc1c(I)c(=O)n(-c2ccccc2)n1C`, 7.71%.
